Among the data in the OligoGym collection are sensor-assay potency score (higher = more potent) values, retold here.
Note: reference of the scale not given here.

The first assay deals with XAGE3. In words: pooled miR-30 sensor sort-seq; sequence = guide strand. Conditions: shRNA.
As for TCTCTCTCCTGACCAGGTGCAG, the sensor-assay potency score (higher = more potent) was -1.38.

TTTCAGTTGGTGGTTCCTCTTG gave a sensor-assay potency score (higher = more potent) of -0.62.

With TTCCTCTTGCTGAGGCTCCTCA, the sensor-assay potency score (higher = more potent) is -0.958.

TGCACCCTGATCTTCTTCTCTC returned a sensor-assay potency score (higher = more potent) of -0.916.

On to TGATCTTCTTCTCTCTCCTGAC, for which the sensor-assay potency score (higher = more potent) was -1.05.

Sequence TGGTACACTTCTCCTCGGCCTA came in with a sensor-assay potency score (higher = more potent) of -1.1.

Consider TCTTCTTCTCTCTCCTGACCAG, for which the sensor-assay potency score (higher = more potent) is -1.02.

For the sequence TTTAAGTCAAATATCTTAGATA, the sensor-assay potency score (higher = more potent) was -0.923.

Turning to TGGCATTTTAAATTGTTCTGAT, the sensor-assay potency score (higher = more potent) is -0.221.

Take TTCTTCTCTCTCCTGACCAGGT: the sensor-assay potency score (higher = more potent) is -0.766.

Regarding TTGAGTCTCAGCTGCACCCTGA, the sensor-assay potency score (higher = more potent) was -0.3.

The next assay has as its target XAGE5. The assay is described as above. The settings on record: shRNA.
AAGTCGTAAACATCGTCTTGGT yielded a sensor-assay potency score (higher = more potent) of -0.56.

Take TTTCAGTTGGTGGTTCTTCTTG: the sensor-assay potency score (higher = more potent) was -0.699.

In turn, TTCTTCTTGTTGAGGCTCTGGC registered a sensor-assay potency score (higher = more potent) of -0.323.

As to CAAGTCGTAAACATCGTCTTGG, the sensor-assay potency score (higher = more potent) was -0.817.

For the sequence TTAGGCACTTGAATCTCAGCTG, the sensor-assay potency score (higher = more potent) amounted to 0.649.

As to TCATCTTCTCTCTTCTGACCAG, the sensor-assay potency score (higher = more potent) is -0.307.

In turn, TATCTCCGCATTCATCCCCAGT registered a sensor-assay potency score (higher = more potent) of -1.35.

On to TGAGCAAGTCGTAAACATCGTC, for which the sensor-assay potency score (higher = more potent) was -0.511.

In turn, TTGGTGGTTCTTCTTGTTGAGG returned a sensor-assay potency score (higher = more potent) of -1.63.

On to TTCAGTTGGTGGTTCTTCTTGT, for which the sensor-assay potency score (higher = more potent) worked out at 0.414.

In turn, TTTTAAATTGCTCTGATTTTGG had a sensor-assay potency score (higher = more potent) of -0.858.

Turning to TAGGCACTTGAATCTCAGCTGC, the sensor-assay potency score (higher = more potent) is -0.239.
